This is an account of results in PubChem BioAssay (NCATS).

Values joined by “and” are separate entries in the source; they are usually repeats but may differ in a detail not shown here. Equal entries are not always repeated. Inconclusive results are not listed. Active and inactive are the calls of the source. Calls come from the whole dose curve; as a rule, active = well fitted curve in the direction sought with a large enough effect; inconclusive = small, poorly fitted or top-dose-only effect, or another doubt; inactive = no such curve, though single readings can be large; an effect the other way counts as inactive or inconclusive.

The nature of test [1]: qHTS for Inhibitors of Ubiquitin-specific Protease USP2a Using CHOP2 as the Reporter: K633 Counterscreen (AID 652168). Note: series mostly up to about 57 µM. The essentials:
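Detection-system control: fluorescence of K48-linked DiUb-4IQF substrate (100 nM as added) tracked over time, Ex 525/Em 598, with pinned compounds and no enzyme, in pH 8 Tris buffer containing beta-mercaptoethanol and 0.05% Chaps.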
Background: qHTS replaces the single test concentration by a dilution series.

The target in test [2] is Ubiquitin carboxyl-terminal hydrolase 2 (Homo sapiens) (UniProt O75604). The test can be described thus: qHTS for Inhibitors of Ubiquitin-specific Protease USP2a Using CHOP2 as the Reporter: K484 Substrate (AID 652173).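 Note: cleavage of internally quenched K48 di-ubiquitin substrate measured as rising fluorescence over time; nearly all actives have a fitted effect of over 70% in size.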 Note: potency is the fitted concentration of half-maximal effect. In outline: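 Kinetic fluorescence (Ex 525/Em 598) tracked cleavage of an internally quenched K48 di-ubiquitin substrate, added as a 100 nM solution. The enzyme was added as a 5 nM USP2 solution before compound pinning, with no-enzyme controls. Buffer: Tris pH 8, beta-mercaptoethanol, CHAPS.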

In test [3] the target is Calcium and integrin-binding protein 1 (Homo sapiens) (UniProt Q99828). The test is described as follows: Primary qHTS for Identification of Calcium Integrin Binding Protein 1 (CIB1) Competitor (AID 1508620).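 Note: GST tagged CIB1 binding a fluorescein labelled alphaIIb integrin peptide tracer; top concentration of the series differs between compounds.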 The essentials:
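Fluorescence polarization competition: CIB1-GST (1 uM final) preincubated with compound 15 min at room temperature, then FITC-labeled alphaIIb peptide (100 nM final) added for another 15 min. Polarization read at Ex 480/Em 540.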

Test [4] in a line: qHTS for Inhibitors of Ubiquitin-specific Protease USP2a Using CHOP2 as the Reporter: Cytotox Assay (AID 652170). Note: nearly all actives have a fitted effect of over 70% in size. Note: potency is the fitted concentration of half-maximal effect. In outline: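 Cytotoxicity read as ATP luminescence (CellTiter-Glo) after 72 hr compound treatment at 37 deg C. Cells: HCT116, 600/well in DMEM plus 10% FBS. Normalization between DMSO-treated cells and cell-free wells.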

Chain of Calcium and integrin-binding protein 1 (Homo sapiens) (Q99828 whole entry, looked up): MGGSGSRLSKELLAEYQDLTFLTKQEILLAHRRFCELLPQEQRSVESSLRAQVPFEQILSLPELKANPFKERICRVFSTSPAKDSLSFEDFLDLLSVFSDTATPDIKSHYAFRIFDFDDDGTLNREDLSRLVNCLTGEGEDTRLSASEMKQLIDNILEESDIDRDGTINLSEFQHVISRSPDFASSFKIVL
Chain of Ubiquitin carboxyl-terminal hydrolase 2 (Homo sapiens) (O75604 whole entry, looked up): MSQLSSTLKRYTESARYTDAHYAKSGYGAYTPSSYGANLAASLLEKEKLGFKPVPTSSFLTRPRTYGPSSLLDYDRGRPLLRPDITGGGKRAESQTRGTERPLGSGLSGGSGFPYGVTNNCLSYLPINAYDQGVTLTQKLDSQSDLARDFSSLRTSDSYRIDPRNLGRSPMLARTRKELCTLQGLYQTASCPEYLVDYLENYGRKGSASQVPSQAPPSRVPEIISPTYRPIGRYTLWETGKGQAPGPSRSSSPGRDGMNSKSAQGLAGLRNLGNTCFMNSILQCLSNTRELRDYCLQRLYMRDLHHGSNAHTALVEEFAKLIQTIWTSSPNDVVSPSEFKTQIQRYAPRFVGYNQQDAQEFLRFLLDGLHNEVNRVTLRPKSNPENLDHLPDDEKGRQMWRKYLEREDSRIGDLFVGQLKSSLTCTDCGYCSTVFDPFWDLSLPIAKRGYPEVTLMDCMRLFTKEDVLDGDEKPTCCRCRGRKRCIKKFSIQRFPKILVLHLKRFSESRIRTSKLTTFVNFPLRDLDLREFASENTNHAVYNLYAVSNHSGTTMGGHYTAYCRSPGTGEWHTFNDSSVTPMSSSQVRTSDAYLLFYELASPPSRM

Consider `COc1cc(NS(=O)(=O)c2ccc(C)cc2)c(C(=O)Nc2nc(-c3ccccc3)cs2)cc1OC`, for which the call in test [1] was inactive. In addition, in test [2], the Potency is 2.17 µM (active). The Potency result in test [3] is “inactive”.
As for `Cc1ccc(S(=O)(=O)Nc2cnccc2C(=O)Nc2nc(-c3ccc(Cl)c(Cl)c3)cs2)cc1`, the call in test [1] was inactive. Moreover, the Potency in test [2] is 3.06 µM (active). Besides, in test [3], the Potency result was “inactive”.
Regarding `Cc1ccc(S(=O)(=O)Nc2ccccc2C(=O)Nc2nc(-c3ccccc3)cs2)cc1`, the result in test [1] was inactive. Also, in test [2], the Potency was 1.72 µM (active) and 1.93 µM (active). Also, the Potency entry in test [3] was “inactive”.
Regarding `Cc1ccc(-c2cc(C(=O)Nc3ccc(S(=O)(=O)N(C)C)cc3)c3ccccc3n2)cc1C`, the Potency entry in test [4] and in test [3] was “inactive” in each case. Further, the Potency in test [2] is 4.32 µM (active).
Take `Cc1ccc(-c2cc(C(=O)N3CCCCC3)c3ccccc3n2)cc1C`: the result in test [1] was inactive. In addition, the Potency in test [2] was 24.3 µM (active). Besides, the Potency result in test [3] is “inactive”.
Regarding `COc1c(NS(=O)(=O)c2ccc(C)cc2)cccc1C(=O)Nc1nc(-c2ccccc2)cs1`, the Potency is 1.48 µM (active) in test [4] and 3.06 µM (active) in test [2]. Further, in test [3], the Potency entry is “inactive”.
In the same order, the values of `Cc1ccc(-c2cc(C(=O)Nc3ccc(S(=O)(=O)Nc4ccc(C#N)cc4)cc3)c3ccccc3n2)cc1C` are “inactive”, 3.06 µM (active) and “inactive”.
Take `O=C(Nc1ccc([S+](=O)([O-])Nc2nccs2)cc1)c1ncn[nH]1`: in test [1], the call was inactive. Also, the Potency entry in test [2] and in test [3] was “inactive” each time.
Turning to `Cc1ccc(S(=O)(=O)Nc2ccc(C(=O)Nc3nc(-c4ccc(Cl)cc4)cs3)cc2)cc1`, the Potency in test [2] is 3.06 µM (active). Besides, the Potency result in test [3] was “inactive”.
In the same order, the values of `Cc1ccc(-c2cc(C(=O)N(C)c3ccccc3)c3ccccc3n2)cc1C` are 21.7 µM (active) and “inactive”.
In the same order, the values of `Cc1ccc(S(=O)(=O)Nc2cc(C(=O)Nc3nc(-c4ccccc4)cs3)ccc2Cl)cc1` are 2.17 µM (active) and “inactive”.
Turning to `COc1cc(C(=O)Nc2nc(-c3ccccc3)cs2)ccc1NS(=O)(=O)c1ccc(C)cc1`, the Potency entry in test [4] and in test [3] was “inactive” each time. Moreover, the Potency in test [2] was 2.73 µM (active).
`Cc1ccc(NS(=O)(=O)c2ccc(C(=O)Nc3nc(-c4ccccc4)cs3)cc2)cc1`: in test [2], the Potency was 3.43 µM (active). Further, the Potency entry in test [3] was “inactive”.
In the case of `O=C(Nc1ccc(S(=O)(=O)Nc2nccs2)cc1)[C@@H]1CC[C@H](C(=O)c2ccccc2)C1`, the Potency entry in test [4] and in test [3] was “inactive” each time. Also, the Potency in test [2] was 24.3 µM (active).
As for `Cc1ccc(S(=O)(=O)Nc2ccc(F)cc2C(=O)Nc2nc(-c3ccccc3)cs2)cc1`, the values for the Potency in test [4] and in test [2] were 14.8 µM (active) and 1.93 µM (active), respectively. The Potency entry in test [3] is “inactive”.
As to `O=C(Nc1ccc(S(=O)(=O)Nc2nccs2)cc1)C1CCC2(CCC2)CC1`, the Potency result in test [4] and in test [3] was “inactive” each time. In addition, the Potency in test [2] was 24.3 µM (active).
As for `COc1ccccc1NC(=O)c1cc(-c2ccc(C)c(C)c2)nc2ccccc12`, the Potency in test [2] is 10.9 µM (active). Besides, the Potency entry in test [3] was “inactive”.
In the same order, the values of `Cc1ccc(-c2cc(C(=O)Nc3ccc(-n4cccn4)cc3)c3ccccc3n2)cc1C` are 8.63 µM (active) and “inactive”.
On to `Cc1ccc(NS(=O)(=O)c2ccccc2C(=O)Nc2nc(-c3ccccc3)cs2)cc1`, for which, in test [2], the Potency is 3.43 µM (active). In addition, in test [3], the Potency entry is “inactive”.
For the compound `Cc1ccc(-c2cc(C(=O)Nc3cccc4ccccc34)c3ccccc3n2)cc1C`, the Potency result in test [4] and in test [3] was “inactive” throughout. In addition, the Potency in test [2] was 17.2 µM (active).
`COc1cc(NS(=O)(=O)c2ccc(C)cc2)ccc1C(=O)Nc1nc(-c2ccccc2)cs1`: the Potency in test [2] is 2.73 µM (active). Moreover, in test [3], the Potency entry was “inactive”.
For the compound `Cc1ccc(S(=O)(=O)Nc2ccc(C(=O)Nc3nc(-c4ccccc4)cs3)c(Cl)c2)cc1`, the figures for the Potency in test [4] and in test [2] were 14.8 µM (active) and 1.93 µM (active), respectively. Besides, in test [3], the Potency entry is “inactive”.
Turning to `CC(C)(C)C1CCC(C(=O)Nc2ccc(S(=O)(=O)Nc3nccs3)cc2)CC1` (stereo not given), in test [2], the Potency is 10.9 µM (active). In addition, the Potency result in test [3] was “inactive”.
`Cc1ccc(S(=O)(=O)Nc2ccccc2CNc2nc(-c3ccccc3)cs2)cc1`: the Potency in test [2] was 6.11 µM (active). In addition, the Potency entry in test [3] is “inactive”.
In the same order, the values of `Cc1ccc(S(=O)(=O)Nc2ccc(C)cc2C(=O)Nc2nc(-c3ccccc3)cs2)cc1` are 1.93 µM (active) and “inactive”.
Consider `Cc1ccc(S(=O)(=O)Nc2ccccc2C(=O)Nc2ccc(-c3ccccc3)nn2)cc1`, for which the Potency result in test [4] and in test [3] was “inactive” throughout. In addition, in test [2], the Potency is 3.85 µM (active).
`Cc1ccc(NS(=O)(=O)c2cccc(C(=O)Nc3nc(-c4ccccc4)cs3)c2)cc1`: in test [2], the Potency was 3.06 µM (active). Also, in test [3], the Potency entry is “inactive”.
In the case of `CCC1CCC(C(=O)Nc2ccc(S(=O)(=O)Nc3nccs3)cc2)CC1` (stereo not given), the Potency result in test [4] and in test [3] was “inactive” in each case. The Potency in test [2] is 27.3 µM (active).
In the case of `O=C(Nc1nc(-c2ccccc2)cs1)c1ccccc1`, the Potency result in test [4] and in test [3] was “inactive” each time. For the same compound, the Potency in test [2] was 24.3 µM (active).
